The text below walks through data of PubChem BioAssay (Tox21).

“And” between values parts separate entries of the source, which are not always exact repeats. Equal entries are not always repeated. Inconclusive results are not listed. Entries that show only a call come without a potency. The source holds several records for some structures; these can differ, active in one and inactive in another. The source made the active and inactive calls. The call rests on the fitted dose curve; in most records, active means well fitted cell-killing curve with a large enough effect in the repeat runs; inconclusive means weak or mixed curves, or effect the other way; inactive means flat fitted curve, though single readings scatter.
Potency means the concentration at half of the fitted maximal effect.

The assay is described as follows: qHTS RealTime-Glo MT Cell Viability Assay in HEK293 cells - 8 hour (AID 1224887). Further: nearly all actives have a fitted effect of over 50% in size. On activity change, negative = cytotoxicity: top concentration of the series differs between compounds. Conditions: RealTime-Glo luminescence; series mostly up to 76.8 µM; activity change, negative = cytotoxicity: at the top concentration. The source says:
U.S. Tox21 Program National Center for Advancing Translational Sciences [NCATS] NIH Chemical Genomics Center [NCGC] U.S. Environmental Protection Agency [EPA] National Institutes of Environmental Health Sciences [NIEHS] National Toxicology Program [NTP] U.S. Food and Drug Administration [FDA] Tox21 Assay Overview: Measure of cell viability is critical in the cell-base assay. Analysis of cell viability is necessary for the characterization of cell responses to cytotoxic drugs and environmental stress. A RealTime-Glo MT Cell Viability Assay to monitor cell viability in real time of continues cell culture during 40 hours of compound treatment was used to screen Tox21 10K library compounds in Hek293 cells. The RealTime-Glo MT Cell Viability Assay is a nonlytic, homogeneous, bioluminescent method to measure cell viability in real time using a simple, plate-based method. The assay involves adding NanoLuc luciferase and a cell-permeant prosubstrate to cells in culture. Viable cells reduce the proprietary prosubstrate to generate a substrate for NanoLuc luciferase. This substrate diffuses from cells into the surrounding culture medium, where it is rapidly used by the NanoLuc Enzyme to produce a luminescent signal. The signal correlates with the number of viable cells, making the assay well suited for cytotoxicity studies.
Tox21 Assay Protocol Summary: The mixture of Hek293 cell suspension and reagents were dispensed at 600cells/6 ul/well in 1536-well tissue culture treated black solid bottom plates using a Multidrop dispenser. After the assay plates were incubated at a 37 C/5% CO2 incubator for 5 hours, 23 nL of compounds dissolved in DMSO, positive and negative controls was transferred to the assay plate by a pintool work station. The plates were incubated at 37 C for 40 hours. The luminescence intensity were measured at 0h, 8h, 16h, 24h, 32h and 40h time points using ViewLux plate reader during compound treatment.
For orientation: In qHTS, concentration-response curves come from the screen itself.
Regarding `OC1CCCCCCCCCCC1`, the Potency entry is “inactive”.
The same measure, in the same setting: under `CN(C)CCN(Cc1cccs1)c1ccccn1` stands “inactive”; under `CCCCOCCOCCOCCO`, “inactive”.
The same measure, in the same setting: under `c1ccc2sc(SSN3CCOCC3)nc2c1` stands 48.9 µM (active); under `C=C(C)C1CC=C(C)CC1` (stereo not given), “inactive”.
On the same count and under the same terms, the value for `CCCC(=O)O` was “inactive”; that for `O=C(/C=C/c1ccccc1)OCc1ccccc1` was “inactive”.
On to `NC=O`, for which the Potency result is “inactive”.
Still for that read-out and setting: the value for `O=c1oc(=O)c2cc3c(=O)oc(=O)c3cc12` was “inactive”.
Consider `O=C(O)c1ccccc1Nc1cccc(C(F)(F)F)c1`, for which the Potency result was “inactive”.
Same read-out and setting: the value for `O=CCc1ccccc1` was “inactive”.
`COc1c(Cl)c(Cl)c(Cl)c(Cl)c1Cl`: the Potency result was “inactive”.
Still for that read-out and setting: under `COC(=O)Nc1nc2ccc(S(=O)c3ccccc3)cc2[nH]1` (stereo not given) stands “inactive and 1.69 µM (active)”.
Take `CC(=O)Oc1ccccc1C(=O)Nc1ncc([N+](=O)[O-])s1`: the “activity change, negative = cytotoxicity” value is -28.8% (inactive).
In the case of `Nc1ccc(S(=O)(=O)Nc2cnc3ccccc3n2)cc1`, the Potency entry is “inactive”.
On the same count and under the same terms, the value for `Cc1cccc([N+](=O)[O-])c1C` was “inactive”.
Still for that read-out and setting: the value for `c1cc(N(CC2CO2)CC2CO2)ccc1OCC1CO1` (stereo not given) was “inactive”; that for `O=CCCCC=O` was “inactive”.
On the same count and under the same terms, the value for `CCOCCOCCO` was “inactive”.
With `CC(C)OC(=O)C(C)(C)Oc1ccc(C(=O)c2ccc(Cl)cc2)cc1`, the Potency is 24.5 µM (active) and 16.9 µM (active).
As for `C/C=C/C(=O)O`, the Potency result is “inactive”.
On the same count and under the same terms, the value for `CC1=CCC(C(C)(C)O)CC1` (stereo not given) was “inactive”; that for `CN(C)CCC=C1c2ccccc2CCc2ccccc21` was “inactive”; that for `Cc1ccc(C)c(O)c1C` was “inactive”.
As to `CCCCC(CC)COCC1CO1` (stereo not given), the Potency result was “inactive”.
Same read-out and setting: the value for `O=C(OCc1ccccc1)c1ccccc1O` was “inactive”.
Same read-out and setting: under `CC(C)OC=O` stands “inactive”; under `Cc1c(C(N)=O)cc([N+](=O)[O-])cc1[N+](=O)[O-]`, “inactive”.
Still for that read-out and setting: the value for `CCC(C)OC(=O)c1ccc(O)cc1` (stereo not given) was “inactive”.
`CNCCCC12CCC(c3ccccc31)c1ccccc12`: the “activity change, negative = cytotoxicity” value is -8.65% [at 35.3 µM] (inactive).
On the same count and under the same terms, under `O=C(/C=C/C=C/c1ccc2c(c1)OCO2)N1CCCCC1` stands -28.6% (inactive).
Turning to `Clc1nc(Cl)c(Cl)c(Cl)c1Cl`, the Potency result was “inactive”.
Same read-out and setting: the value for `Cc1ncc[nH]1` was “inactive”; that for `CC(CCC(=O)O)(c1ccc(O)cc1)c1ccc(O)cc1` was “inactive”; that for `C=CC(C)(CCC=C(C)C)OC(C)=O` (stereo not given) was “inactive”.
With `Cc1cc2nc3c(=O)[nH]c(=O)nc-3n(C[C@H](O)[C@H](O)[C@H](O)CO)c2cc1C`, the Potency result was “inactive”.
As for `c1ccc(Nc2ccccc2)cc1`, the “activity change, negative = cytotoxicity” value was 5.77% (inactive).
For the compound `CN(C)C(=N)N=C(N)N`, the Potency result is “inactive”.
The same measure, in the same setting: the value for `COC(=O)CCC(=O)OC` was “inactive”.
On the same count and under the same terms, under `O=Cc1ccccc1O` stands “inactive”.
